# Sampled rows, rich in hits. Any-hit rate of the full collection: about 2.4%.
# D2 antagonist = D2 dopamine receptor (human) antagonism; P14416; HEK293 TREx D2 cells, calcium flux, dopamine EC80; inhibition, % at 10 µM; 2% of 340,000 active; in the data active means inhibition above about 30%; inactive means below that, where a call was filed; further: 0% is about no effect
# Target sequence (P14416 whole entry, looked up): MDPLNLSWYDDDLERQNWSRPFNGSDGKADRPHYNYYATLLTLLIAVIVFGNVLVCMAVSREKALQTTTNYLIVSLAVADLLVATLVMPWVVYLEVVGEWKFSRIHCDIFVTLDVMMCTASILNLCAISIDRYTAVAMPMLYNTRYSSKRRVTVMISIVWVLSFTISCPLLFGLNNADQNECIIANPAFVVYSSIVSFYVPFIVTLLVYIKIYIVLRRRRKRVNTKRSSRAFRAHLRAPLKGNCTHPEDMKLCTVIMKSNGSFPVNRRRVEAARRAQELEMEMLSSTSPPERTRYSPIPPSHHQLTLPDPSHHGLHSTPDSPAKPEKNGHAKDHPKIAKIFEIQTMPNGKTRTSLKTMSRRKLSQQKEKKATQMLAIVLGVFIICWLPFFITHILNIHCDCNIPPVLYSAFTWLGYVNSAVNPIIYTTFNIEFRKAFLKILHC
#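 HEK293 T-REx D2 cells, tet-induced, calcium dye no-wash. Cpd pintool add, 180 s kinetic, then EC80 DA, 180 s kinetic. Ca flux read.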
# D2 PAM-1 = D2 dopamine receptor (human) potentiation. potentiation, % at 10 µM. 0.34% of 340,000 active. P14416. HEK293 T-REx D2, calcium flux, EC20 dopamine potentiation;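 active means potentiation over 3 SD above the plate norm, cut at about 30% in these data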; further: 0% is about no effect
#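 Tetracycline-induced HEK293 T-REx cells force-coupled to calcium signalling expressed D2; compounds were pin-added after a 10 s baseline, read kinetically 180 s, then an EC20 dopamine challenge followed with a further 180 s calcium read.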
# D2 PAM-2 = positive allosteric modulators of human D2 dopamine receptor | 0.23% of 360,000 active | AID 624464 | P14416 | DiscoveRx D2 beta-arrestin cells, luminescence, 90 min; 100% = 57 uM dopamine signal | potentiation, % (concentration not given with the values); in the data active means potentiation above about 50%
#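 PathHunter D2 cells, attached overnight at 37 deg C, received compound in DMSO plus dopamine at EC20 (50 nM final) for 90 min at 37 deg C. Beta-arrestin recruitment was read as luminescence after 1 h with detection reagent at ambient temperature.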
# D2 ag-1 = D2 dopamine receptor (human) agonism | P14416 | HEK293 T-REx D2 cells, calcium flux agonist mode | activation, % at 2 µM | 0.53% of 340,000 active;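 active means activation over 3 SD above normal in the single-dose calcium agonist read, cut at about 30% in these data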; further: 0% is about no effect
#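 Agonism scored from kinetic calcium signal (1 read/sec, 180 s) following compound pin transfer, after a 10 s baseline. Cells: HEK293 Trex line expressing inducible D2 receptor coupled to calcium, dye-loaded after overnight culture at 30 C.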
# D2 ag-2 = agonists of human D2 dopamine receptor (beta-arrestin). 0.084% of 360,000 active. DiscoveRx PathHunter D2 beta-arrestin, luminescence, 90 min; 100% = 57 uM dopamine signal. AID 624465. activation, % (test concentration not listed); in the data active means activation above about 40%
#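 DiscoveRx PathHunter D2 beta-arrestin cells (2,100/well) attached overnight, then compound-stimulated 90 min at 37 C in HBSS/10 mM HEPES/0.1% Tween-20 buffer; beta-galactosidase complementation read by luminescence after 1 h at ambient temperature. Dopamine 57 uM final (EC100) as control.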
# * hit, by the source's call; ? = inconclusive; . = not tested or not shown.
SMILES,D2 antagonist,D2 PAM-1,D2 PAM-2,D2 ag-1,D2 ag-2
CCCOc1ccc(C(=O)Nc2ccc3oc(-c4ccncc4)nc3c2)cc1,.,-5,.,0,.
Cc1ccccc1OCC(=O)N/N=C/c1cccc(Oc2ccc([N+](=O)[O-])cc2[N+](=O)[O-])c1,-9,-4,55*,0,12
COc1cccc(NC(=O)CSc2nnc3scc(-c4ccc(Cl)cc4)n23)c1,.,-30,.,.,.
O=C(Oc1cccc(C(=S)N2CCOCC2)c1)c1cc([N+](=O)[O-])cc([N+](=O)[O-])c1,3,-1,25,0,41*
COc1cc(OC)c(NC(=O)CCS(=O)(=O)c2ccc3c(c2)oc(=O)n3C)cc1Cl,.,0,.,0,.
CNC(=O)c1ccc(Nc2nnc(-c3ccc(C)c(S(=O)(=O)NC(C)(C)C)c3)c3ccccc23)cc1,.,7,.,-2,.
Cc1nnc(NC(=O)CSc2nccn2-c2cccc(Cl)c2)s1,.,10,.,0,.
O=Cc1cc(Cl)ccc1OCCN1CCC(Cc2ccccc2)CC1,51*,-19,-15,1,-2
CCOC(=O)N1CCC(NC(=O)c2ccc3c(c2)N(Cc2ccc(Cl)cc2)C(=O)c2ccccc2S3=O)CC1 (stereo not given),.,18,.,.,.
Cc1ccc(-n2ncc(C(=O)NCc3ccccn3)c2C2CCN(C(=O)OC(C)(C)C)CC2)cc1C,.,.,.,0,.
O=C(O)c1ccccc1S(=O)(=O)Cc1ccccc1,36*,-11,-5,1,-2
COc1ccc(NC(=O)CN2CCN(Cc3ccc(F)cc3)S2(=O)=O)cc1Cl,.,-11,.,.,.
COc1ccc(S(=O)(=O)N2CCCC2CNC(=O)C(=O)NC2CCCC2)cc1 (stereo not given),.,.,4,.,-1
Cc1ccc(-c2nc3ncccc3o2)cc1NC(=O)COc1ccc(C(C)C)cc1,.,5,.,0,.
N/C(=N\OC(=O)c1ccc(Cl)cc1)c1ccc(Cl)cc1,-19,0,86*,0,?
O=C(CN(CCN1CCOCC1)C(=O)Cn1nnc(-c2ccc(F)cc2)n1)NC1CCCCC1,71*,6,-6,1,-4
COc1ccc(Br)cc1CNC(=O)Cn1ncn2nc(-c3cccs3)cc2c1=O,.,4,.,.,.
COc1cccc(C(=O)Nc2cc(-c3ccccc3)no2)c1,.,-6,.,5,.
Cn1nc(C(=O)OCC(=O)N2CCc3ccccc32)c2ccccc2c1=O,8,32*,-21,-1,-1
COc1ccccc1C(=O)NCC1(N2CCN(C)CC2)CCCCC1,.,-13,.,0,.
CCOc1ccccc1OCCN1CCCC1,-3,-1,-65,1,-2
Cc1ccccc1-c1cc(C(=O)N/N=C/c2cccnc2)c2ccccc2n1,33*,-2,-14,12,-3
Cc1c(C(=O)N2CCCCC2)c(S(=O)(=O)NCc2ccc(Cl)cc2)c(C)n1C,48*,8,-1,1,-3
N/C(=N\OC(=O)c1ccco1)c1ccc(Br)cc1,-8,-7,52*,3,10
Cc1c(C)n(C(=O)CN2CCC(C(N)=O)CC2)c2ccccc12,36*,-6,-8,0,-2
SMILES,D2 antagonist,D2 PAM-1,D2 PAM-2,D2 ag-1,D2 ag-2
COc1ccc(CNCc2c(C(=O)O)n(Cc3ccc(F)cc3)c3cc(C)ccc23)cc1OC,.,-17,.,1,.
CCc1cc2ccc(OC)cc2nc1SCC(=O)NNC(C)=O,57*,-2,-4,-3,-6
CCOc1ccc(C2C(=O)N(C3CCCCCC3)CC(=O)N2Cc2ccc(C)cc2)cc1OC (stereo not given),.,-13,.,1,.
COc1ccc(N2C(=O)C(CC(=O)Nc3ccccc3)N(Cc3ccc4c(c3)OCO4)C2=O)cc1 (stereo not given),43*,13,-12,0,4
CCCNS(=O)(=O)c1ccc(OCC(=O)OC)cc1,6,-6,9,1,2
CC1=C(c2ccc(C)c(C)c2)S(=O)(=O)N=C1N1CCC(C(=O)NCCc2ccco2)CC1,.,0,.,-1,.
O=C1COc2ccc(-c3cc(-c4ccccc4)c4c(n3)-c3cc(Cl)ccc3OC4)cc2N1,.,-2,.,0,.
CCC(=O)Nc1cccc(-c2csc(-c3ccccc3)n2)c1,38*,6,-3,0,-4
CNC(=S)N1CCC(c2nc3ccccc3s2)CC1,68*,18,-14,-1,0

# From PubChem BioAssay
